Compounds without any hit were thinned out: in the full panel of roughly 79,000, 15% have a hit. The source made the active and inactive calls. Cut-off read from the data, not from the text of the source: active = growth inhibition above about 70%; inactive = the rest.
Key:
[1] = NCI Yeast Anticancer Drug Screen. Data for the rad52 strain (AID 147);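 note: 0% = growth of vehicle-treated control cultures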; settings: S. cerevisiae rad52 mutant growth inhibition, stronger effect = higher value
Summary of the method: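 DNA repair-defective yeast; compound exposure; growth scored against vehicle controls.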

[2] = NCI Yeast Anticancer Drug Screen. Data for the wt1 strain (AID 149);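 note: 0% = growth of vehicle-treated wt1 cultures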; settings: S. cerevisiae wt1 strain (SPY 50644) growth inhibition, stronger effect = higher value
Summary of the method: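 wt1 yeast, compound-treated; % growth inhibition vs vehicle control.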

[3] = NCI Yeast Anticancer Drug Screen. Data for the rad50EPP+ strain (AID 151);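 note: 0% = growth of vehicle-treated control cultures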; settings: S. cerevisiae rad50 mutant strain, stronger effect = higher value
Summary of the method: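 rad50EPP+ yeast treated with test compounds. Readout: growth vs vehicle control.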

[4] = NCI Yeast Anticancer Drug Screen. Data for the mgt1 strain (AID 153); settings: S. cerevisiae mgt1 mutant growth inhibition, stronger effect = higher value
Summary of the method: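 Growth inhibition relative to vehicle controls was scored for the mgt1 yeast strain after compound exposure.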

[5] = NCI Yeast Anticancer Drug Screen. Data for the rad50 strain (AID 155);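 note: 0% = growth of vehicle-only cultures of the same strain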; settings: S. cerevisiae rad50 strain growth inhibition, stronger effect = higher value
Summary of the method: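 Genetically altered yeast (DNA repair pathway); compound treatment; growth inhibition vs vehicle ctrl.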

[6] = NCI Yeast Anticancer Drug Screen. Data for the mec2-1 strain (AID 157); settings: S. cerevisiae mec2-1 strain, stronger effect = higher value
Summary of the method: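 Growth inhibition is read against vehicle-treated controls after compound exposure of the mec2-1 yeast strain, which is defective in DNA damage repair or cell cycle control.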

[7] = NCI Yeast Anticancer Drug Screen. Data for the rad14 strain (AID 159);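 note: 0% = growth of vehicle-treated control cultures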; settings: S. cerevisiae rad14 strain growth inhibition, stronger effect = higher value
Summary of the method: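 Test compounds were applied to a repair-deficient yeast strain. Its growth was then compared with that of cultures given vehicle alone, and inhibition was expressed relative to those controls.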

[8] = NCI Yeast Anticancer Drug Screen. Data for the sgs1 mgt1 strain (AID 161);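 note: 0% = growth of cultures given vehicle only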; settings: S. cerevisiae sgs1 mgt1 strain, stronger effect = higher value
Summary of the method: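 Yeast cells carrying a defined DNA-repair defect were exposed to test compounds. Growth inhibition was measured relative to vehicle-treated controls.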

[9] = NCI Yeast Anticancer Drug Screen. Data for the CLN2oe strain (AID 163);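 note: 0% = growth of vehicle-only control cultures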; settings: S. cerevisiae CLN2oe strain, stronger effect = higher value
Summary of the method: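 Compound-treated yeast; growth vs vehicle ctrl = % inhibition. Genetically altered strain (cell-cycle control).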

[10] = NCI Yeast Anticancer Drug Screen. Data for the cln2 rad14 strain (AID 165);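 note: 0% = growth equal to vehicle treated cultures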; settings: S. cerevisiae cln2 rad14 strain, stronger effect = higher value
Summary of the method: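 Growth inhibition, relative to vehicle-treated controls, is the read-out. The test organism is a yeast strain with defined genetic alterations, cln2 rad14.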

[11] = NCI Yeast Anticancer Drug Screen. Data for the bub3 strain (AID 167); settings: S. cerevisiae bub3 mutant strain, stronger effect = higher value
Summary of the method: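 Yeast carrying a defined mutation is treated with each compound, and growth is compared with that of vehicle-exposed cells to give inhibition.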

[12] = NCI Yeast Anticancer Drug Screen. Data for the wt2 strain (AID 169);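 note: 0% = growth of vehicle-treated yeast cultures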; settings: S. cerevisiae wt2 strain growth inhibition, stronger effect = higher value
Summary of the method: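 Compound exposure of yeast; growth compared with vehicle controls; inhibition reported.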

[13] = NCI Yeast Anticancer Drug Screen. Data for the mlh1 strain (AID 171);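 note: 0% = growth of vehicle-treated control cultures of the same strain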; settings: S. cerevisiae mlh1 strain growth inhibition, stronger effect = higher value
Summary of the method: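 Compounds are applied to a genetically altered yeast strain, and its growth is compared with that of vehicle-treated cultures to give percent inhibition.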

[14] = NCI Yeast Anticancer Drug Screen. Data for the sgs1 strain (AID 173);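 note: 0% = growth of vehicle-only control cultures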; settings: S. cerevisiae sgs1 mutant, stronger effect = higher value
Summary of the method: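 Compounds applied to genetically altered yeast; growth compared with vehicle-treated cultures to give % inhibition.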

[15] = NCI Yeast Anticancer Drug Screen. Data for the mlh1 rad18 strain (AID 175); settings: S. cerevisiae mlh1 rad18 strain growth inhibition, stronger effect = higher value
Summary of the method: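 Cells of a genetically altered yeast strain, deficient in DNA damage repair, were treated with compound. Their growth was then compared with that of vehicle-treated cultures to give inhibition.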

[16] = NCI Yeast Anticancer Drug Screen. Data for the rad18 strain (AID 177); settings: S. cerevisiae rad18 mutant growth inhibition, stronger effect = higher value
Summary of the method: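 Compounds are applied to a repair-deficient yeast strain, and growth is compared with that of vehicle-treated cultures to give percent inhibition.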

[17] = at 5.0 µM (retest, dose inferred, filed as 0.5)
[18] = at 50.0 µM (retest, dose inferred, filed as 5.0)

Measured: growth inhibition

COc1cc([C@@H]2c3cc4c(cc3C[C@@H]3COC(=O)C32)OCO4)cc(OC)c1O (stereo partly drawn)
active: [1]; at 11.0 µM 93% | [1]; at 33.0 µM 95% | [1]; at 100.0 µM 96% | [2]; at 33.0 µM 86% | [2]; at 100.0 µM 93% | [4]; at 100.0 µM 93% | [5]; at 3.7 µM 76% | [5]; at 11.0 µM 94% | [5]; at 33.0 µM 96% | [5]; [18] 96% | [5]; at 50.0 µM 97.1% | [5]; at 100.0 µM 97% | [6]; at 33.0 µM 92% | [6]; at 50.0 µM 98.8% | [6]; at 100.0 µM 96% | [7]; at 33.0 µM 75% | [7]; at 100.0 µM 93% | [8]; at 50.0 µM 78.3% | [10]; [18] 93% | [10]; at 50.0 µM 86.2% | [11]; at 50.0 µM 89.5% | [12]; at 33.0 µM 77% | [12]; at 100.0 µM 88% | [13]; at 33.0 µM 86% | [13]; at 100.0 µM 93% | [14]; at 11.0 µM 72% | [14]; at 33.0 µM 90% | [14]; at 100.0 µM 96% | [15]; at 50.0 µM 96.9% | [16]; at 33.0 µM 86% | [16]; at 100.0 µM 93%
inactive: [1]; at 1.2 µM 42% | [1]; at 3.7 µM 62% | [2]; at 1.2 µM 32% | [2]; at 3.7 µM 34% | [2]; at 11.0 µM 65% | [3]; at 1.2 µM -5% | [3]; at 3.7 µM -6% | [3]; at 11.0 µM -4% | [3]; at 33.0 µM -4% | [3]; at 100.0 µM -6% | [4]; at 1.2 µM 29% | [4]; at 3.7 µM 22% | [4]; at 11.0 µM 53% | [4]; at 33.0 µM 59% | [5]; at 1.2 µM 53% | [5]; [17] 64% | [6]; at 1.2 µM 1% | [6]; at 3.7 µM 17% | [6]; [17] 3% | [6]; at 11.0 µM 49% | [6]; [18] 46% | [7]; at 1.2 µM 9% | [7]; at 3.7 µM 8% | [7]; at 11.0 µM 65% | [8]; [17] 5% | [8]; [18] 45% | [9]; at 1.2 µM -3% | [9]; at 3.7 µM 0% | [9]; at 11.0 µM 24% | [9]; at 33.0 µM 58% | [9]; at 100.0 µM 51% | [10]; [17] 9% | [11]; at 1.2 µM 3% | [11]; at 3.7 µM 5% | [11]; [17] -36% | [11]; at 11.0 µM 31% | [11]; at 33.0 µM 50% | [11]; [18] 69% | [11]; at 100.0 µM 36% | [12]; at 1.2 µM 2% | [12]; at 3.7 µM 10% | [12]; at 11.0 µM 33% | [13]; at 1.2 µM 9% | [13]; at 3.7 µM 14% | [13]; at 11.0 µM 66% | [14]; at 1.2 µM 20% | [14]; at 3.7 µM 16% | [15]; [17] 2% | [15]; [18] 68% | [16]; at 1.2 µM 2% | [16]; at 3.7 µM 10% | [16]; at 11.0 µM 65%

CCCN(CCC)c1c([N+](=O)[O-])cc(S(N)(=O)=O)cc1[N+](=O)[O-]
active: [10]; [18] 73% | [10]; at 50.0 µM 85.3% | [11]; [18] 80% | [11]; at 50.0 µM 89.5%
inactive: [1]; at 1.2 µM 8% | [1]; at 3.7 µM 25% | [1]; at 11.0 µM 28% | [1]; at 33.0 µM 60% | [1]; at 100.0 µM 23% | [2]; at 1.2 µM 10% | [2]; at 3.7 µM 6% | [2]; at 11.0 µM 18% | [2]; at 33.0 µM 19% | [2]; at 100.0 µM 7% | [3]; at 1.2 µM -23% | [3]; at 3.7 µM -33% | [3]; at 11.0 µM -31% | [3]; at 33.0 µM -23% | [3]; at 100.0 µM -22% | [4]; at 1.2 µM -1% | [4]; at 3.7 µM 0% | [4]; at 11.0 µM -11% | [4]; at 33.0 µM 25% | [4]; at 100.0 µM -2% | [5]; at 1.2 µM 14% | [5]; at 3.7 µM 12% | [5]; [17] -5% | [5]; at 11.0 µM 33% | [5]; at 33.0 µM 44% | [5]; [18] 26% | [5]; at 50.0 µM 63.4% | [5]; at 100.0 µM 15% | [6]; at 1.2 µM -7% | [6]; at 3.7 µM 0% | [6]; [17] -13% | [6]; at 11.0 µM -25% | [6]; at 33.0 µM 32% | [6]; [18] 15% | [6]; at 50.0 µM 51.8% | [6]; at 100.0 µM -2% | [7]; at 1.2 µM -11% | [7]; at 3.7 µM -18% | [7]; at 11.0 µM -24% | [7]; at 33.0 µM 29% | [7]; at 100.0 µM -2% | [8]; [17] -11% | [8]; [18] 35% | [8]; at 50.0 µM 47.7% | [9]; at 1.2 µM -11% | [9]; at 3.7 µM -3% | [9]; at 11.0 µM -4% | [9]; at 33.0 µM 30% | [9]; at 100.0 µM 2% | [10]; [17] 2% | [11]; at 1.2 µM -13% | [11]; at 3.7 µM -22% | [11]; [17] 4% | [11]; at 11.0 µM -17% | [11]; at 33.0 µM 32% | [11]; at 100.0 µM -9%
